One assay has as its system Madurella mycetomatis MM55. Description: growth relative to untreated control; higher = less inhibition, active = 20 or less. The following applies: 25 µM. The gist of the method: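 Compound at 100 or 25 µM was applied for 7 days at 37 °C to hyphal fragments of M. mycetomatis MM55 or F. senegalensis CBS197.79 in 96-well plates. Fragments were suspended in colourless RPMI 1640 with L-glutamine and MOPS at 68–72% transmission at 660 nm, and viability was read with MTS (2 h, 490 nm) or resazurin (600 nm). Growth is reported as blank-corrected metabolic activity relative to the blank-corrected untreated growth control.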
`CC(=O)Nc1ccc(NC(=O)c2cc(-c3ccc(C)cc3O)n[nH]2)cc1`: the growth was 85.3% (inactive).
Still for that read-out and setting: in the case of `C[C@H](CS)C(=O)N1CCC[C@H]1C(=O)O` it was 77.5% (inactive); in that of `CCOc1cc([C@@H](CS(C)(=O)=O)N2C(=O)c3cccc(NC(C)=O)c3C2=O)ccc1OC`, 98.3% (inactive).
Regarding `CCNCc1cc(Nc2ccnc3cc(Cl)ccc23)ccc1O`, the growth was 37% (inactive).
Still for that read-out and setting: the same measure for `CC(C)C[C@H](NC(=O)[C@@H](NC(=O)c1cccc(-c2ccccc2)n1)[C@@H](C)O)B(O)O`: 99.4% (inactive).
On the same count and under the same terms, in the case of `Cn1nc(-c2cccc(CNC3CCc4ccc(O)cc43)c2)c2cnc(NC3CCCC3)nc21` (configuration not stated) it was 5.13% (active).
For `FC(F)(F)c1ccnc(Nc2cn3cc(-c4ccc(N5CCOCC5)nc4)ccc3n2)n1`, the growth is 73.7% (inactive).
For the compound `Cc1nn(C2CCS(=O)(=O)C2)c(C)c1C1Nc2ccccc2C(=O)N1Cc1ccc2c(c1)OCO2` (configuration not stated), the growth was 82.2% (inactive).
Still for that read-out and setting: in the case of `O=C(Nc1ccc(Cl)c(C(F)(F)F)c1)Nc1ccc(Cl)c(C(F)(F)F)c1` it was 43.5% (inactive); in that of `O=C(NCCN1CCCC1)c1ccc(Nc2nccc(-c3ccc(Cl)cc3)n2)cc1`, 50.5% (inactive); in that of `CN(C)CCOc1ccc(/C(=C(/CCCl)c2ccccc2)c2ccccc2)cc1`, 7.23% (active).
Still for that read-out and setting: in the case of `Fc1cccc(-c2ccc3c(c2)CC(NCc2c[nH]c4cnccc24)C3)c1` (configuration not stated) it was 5.29% (active); in that of `CC(=O)c1nn(-c2c(Cl)cc(C(F)(F)F)cc2Cl)c(N)c1S(C)=O` (configuration not stated), 119% (inactive); in that of `Cc1nc(NCc2ccc(F)cc2)nc(NCC(C)(C)C)c1C`, 6.77% (active).
`CN(C)CCn1cnc2sc3c(c2c1=O)CCC(NCc1cccc(Cl)c1)C3` (configuration not stated): the growth is 36.1% (inactive).
On to `CC(C)Nc1cccnc1N1CCN(C(=O)c2cc3cc(NS(C)(=O)=O)ccc3[nH]2)CC1`, for which the growth was 104% (inactive).
For the compound `Nc1nc(Nc2ccc3c(c2)CC[C@@H](N2CCCC2)CC3)nn1-c1cc2c(nn1)-c1ccccc1CCC2`, the growth is 4.07% (active).
On the same count and under the same terms, the same measure for `NC1CCc2nc(-c3cccnc3)nc(Nc3ccc(C(F)(F)F)cc3)c2C1` (configuration not stated): 71.4% (inactive); for `Cc1cc2ncc(C(=O)NCC(C)(C)NCC(=O)N3CCC[C@H]3C#N)cn2n1`: 82.4% (inactive); for `Cc1onc(-c2ccccc2)c1-c1ccc(S(N)(=O)=O)cc1`: 117% (inactive).
Still for that read-out and setting: the same measure for `N#Cc1ccc(C/C(=N/NC(=O)Nc2ccc(OC(F)(F)F)cc2)c2cccc(C(F)(F)F)c2)cc1`: 98.2% (inactive); for `Cc1cnc2nc(NC3COc4ccc(F)cc43)nc(NC3CCC4(CCCC4)CC3)c2c1` (configuration not stated): 73.6% (inactive).
Turning to `CC(=O)N1CCN(c2ccc(OC[C@H]3CO[C@](Cn4ccnc4)(c4ccc(Cl)cc4Cl)O3)cc2)CC1`, the growth was 3.29% (active).
On the same count and under the same terms, in the case of `Cc1cccc(Nc2nccc(-c3cccc(C#N)c3)n2)c1` it was 84.1% (inactive).
`CC(C)Oc1ccc(-c2nc(-c3cccc4c3CC[C@@H]4NCCO)no2)cc1C#N`: the growth was 3.06% (active).
Regarding `CC(C)Oc1cccc(-c2ccc3nc(Nc4ncccc4N(C)C)cn3c2)n1`, the growth was 124% (inactive).
On the same count and under the same terms, the same measure for `CC[C@H](C)[C@H]1O[C@]2(CC[C@@H]1C)C[C@@H]1C[C@@H](C/C=C(\C)[C@@H](O[C@H]3C[C@H](OC)[C@@H](O[C@H]4C[C@H](OC)[C@@H](O)[C@H](C)O4)[C@H](C)O3)[C@@H](C)/C=C/C=C3\CO[C@@H]4[C@H](O)C(C)=C[C@@H](C(=O)O1)[C@]34O)O2`: 95.8% (inactive).
As for `CCOc1ccc(Cc2nccc3cc(OCC)c(OCC)cc23)cc1OCC`, the growth is 80.9% (inactive).
On the same count and under the same terms, the same measure for `COc1ccc(-c2ccc3c(-c4ccc(F)cc4)cnc(N)c3c2)cn1`: 88.1% (inactive); for `Cc1nn(C)c(Oc2ccccc2)c1C=NOCc1ccc(C(=O)OC(C)(C)C)cc1`: 83.5% (inactive); for `Cc1cc(Nc2cc(N)ncn2)c(=O)n2c1C(=O)NC21CCCCC1`: 85.9% (inactive).
Same read-out and setting: in the case of `O=C1NCN(c2ccccc2)C12CCN(CCCC(c1ccc(F)cc1)c1ccc(F)cc1)CC2` it was 7.29% (active); in that of `FC(F)(F)CNc1ncc2nc(Nc3cc(Cl)cc(Cl)c3)n(C3CCNCC3)c2n1`, 70.4% (inactive); in that of `CCN(CC)C(=O)/C(C#N)=C/c1cc(O)c(O)c([N+](=O)[O-])c1`, 107% (inactive).
Take `O=C(Nc1cnc2ccccc2c1)c1ccccc1C(=O)c1ccc(F)cc1`: the growth was 92.9% (inactive).
The same measure, in the same setting: the same measure for `O=C(Nc1cccc(-c2n[nH]c3ccc(-c4n[nH]c(C5CCCN5)n4)cc23)c1)C1CC1` (configuration not stated): 62.4% (inactive).

The assay is the same for the next values; noted with them: 100 µM.
For `CC(=O)Nc1ccc(NC(=O)c2cc(-c3ccc(C)cc3O)n[nH]2)cc1`, the growth was 82.5% (inactive).
Consider `C[C@H](CS)C(=O)N1CCC[C@H]1C(=O)O`, for which the growth is 95.8% (inactive).
`CCOc1cc([C@@H](CS(C)(=O)=O)N2C(=O)c3cccc(NC(C)=O)c3C2=O)ccc1OC`: the growth is 90.4% (inactive).
Same read-out and setting: in the case of `CCNCc1cc(Nc2ccnc3cc(Cl)ccc23)ccc1O` it was 2.65% (active).
On the same count and under the same terms, the same measure for `CC(C)C[C@H](NC(=O)[C@@H](NC(=O)c1cccc(-c2ccccc2)n1)[C@@H](C)O)B(O)O`: 88.5% (inactive); for `Cn1nc(-c2cccc(CNC3CCc4ccc(O)cc43)c2)c2cnc(NC3CCCC3)nc21` (configuration not stated): 10.2% (active).
Still for that read-out and setting: the same measure for `FC(F)(F)c1ccnc(Nc2cn3cc(-c4ccc(N5CCOCC5)nc4)ccc3n2)n1`: 132% (inactive); for `Cc1nn(C2CCS(=O)(=O)C2)c(C)c1C1Nc2ccccc2C(=O)N1Cc1ccc2c(c1)OCO2` (configuration not stated): 91.4% (inactive).
As for `O=C(Nc1ccc(Cl)c(C(F)(F)F)c1)Nc1ccc(Cl)c(C(F)(F)F)c1`, the growth was 49.6% (inactive).
The same measure, in the same setting: in the case of `O=C(NCCN1CCCC1)c1ccc(Nc2nccc(-c3ccc(Cl)cc3)n2)cc1` it was 5.82% (active); in that of `CN(C)CCOc1ccc(/C(=C(/CCCl)c2ccccc2)c2ccccc2)cc1`, 6.66% (active); in that of `Fc1cccc(-c2ccc3c(c2)CC(NCc2c[nH]c4cnccc24)C3)c1` (configuration not stated), 5.16% (active).
As for `CC(=O)c1nn(-c2c(Cl)cc(C(F)(F)F)cc2Cl)c(N)c1S(C)=O` (configuration not stated), the growth was 107% (inactive).
Still for that read-out and setting: in the case of `Cc1nc(NCc2ccc(F)cc2)nc(NCC(C)(C)C)c1C` it was 5.94% (active); in that of `CN(C)CCn1cnc2sc3c(c2c1=O)CCC(NCc1cccc(Cl)c1)C3` (configuration not stated), 5.28% (active).
As for `CC(C)Nc1cccnc1N1CCN(C(=O)c2cc3cc(NS(C)(=O)=O)ccc3[nH]2)CC1`, the growth is 96.3% (inactive).
Still for that read-out and setting: in the case of `Nc1nc(Nc2ccc3c(c2)CC[C@@H](N2CCCC2)CC3)nn1-c1cc2c(nn1)-c1ccccc1CCC2` it was 4.45% (active).
Same read-out and setting: in the case of `NC1CCc2nc(-c3cccnc3)nc(Nc3ccc(C(F)(F)F)cc3)c2C1` (configuration not stated) it was 5.34% (active).
The same measure, in the same setting: in the case of `Cc1cc2ncc(C(=O)NCC(C)(C)NCC(=O)N3CCC[C@H]3C#N)cn2n1` it was 84.8% (inactive); in that of `Cc1onc(-c2ccccc2)c1-c1ccc(S(N)(=O)=O)cc1`, 91.1% (inactive); in that of `N#Cc1ccc(C/C(=N/NC(=O)Nc2ccc(OC(F)(F)F)cc2)c2cccc(C(F)(F)F)c2)cc1`, 91.3% (inactive).
`Cc1cnc2nc(NC3COc4ccc(F)cc43)nc(NC3CCC4(CCCC4)CC3)c2c1` (configuration not stated): the growth is 38.8% (inactive).
Same read-out and setting: in the case of `CC(=O)N1CCN(c2ccc(OC[C@H]3CO[C@](Cn4ccnc4)(c4ccc(Cl)cc4Cl)O3)cc2)CC1` it was 3.16% (active); in that of `Cc1cccc(Nc2nccc(-c3cccc(C#N)c3)n2)c1`, 49.1% (inactive); in that of `CC(C)Oc1ccc(-c2nc(-c3cccc4c3CC[C@@H]4NCCO)no2)cc1C#N`, 3.42% (active).
Still for that read-out and setting: the same measure for `CC(C)Oc1cccc(-c2ccc3nc(Nc4ncccc4N(C)C)cn3c2)n1`: 84.6% (inactive); for `CC[C@H](C)[C@H]1O[C@]2(CC[C@@H]1C)C[C@@H]1C[C@@H](C/C=C(\C)[C@@H](O[C@H]3C[C@H](OC)[C@@H](O[C@H]4C[C@H](OC)[C@@H](O)[C@H](C)O4)[C@H](C)O3)[C@@H](C)/C=C/C=C3\CO[C@@H]4[C@H](O)C(C)=C[C@@H](C(=O)O1)[C@]34O)O2`: 112% (inactive).
On to `CCOc1ccc(Cc2nccc3cc(OCC)c(OCC)cc23)cc1OCC`, for which the growth is 83% (inactive).
In the case of `COc1ccc(-c2ccc3c(-c4ccc(F)cc4)cnc(N)c3c2)cn1`, the growth is 38.6% (inactive).
On to `Cc1nn(C)c(Oc2ccccc2)c1C=NOCc1ccc(C(=O)OC(C)(C)C)cc1`, for which the growth was 102% (inactive).
Same read-out and setting: in the case of `Cc1cc(Nc2cc(N)ncn2)c(=O)n2c1C(=O)NC21CCCCC1` it was 84.7% (inactive); in that of `O=C1NCN(c2ccccc2)C12CCN(CCCC(c1ccc(F)cc1)c1ccc(F)cc1)CC2`, 5.27% (active).
Take `FC(F)(F)CNc1ncc2nc(Nc3cc(Cl)cc(Cl)c3)n(C3CCNCC3)c2n1`: the growth is 4.54% (active).
On the same count and under the same terms, the same measure for `CCN(CC)C(=O)/C(C#N)=C/c1cc(O)c(O)c([N+](=O)[O-])c1`: 91.8% (inactive); for `O=C(Nc1cnc2ccccc2c1)c1ccccc1C(=O)c1ccc(F)cc1`: 91.8% (inactive).
On the same count and under the same terms, in the case of `O=C(Nc1cccc(-c2n[nH]c3ccc(-c4n[nH]c(C5CCCN5)n4)cc23)c1)C1CC1` (configuration not stated) it was 36.4% (inactive).

The values are drawn from the supplement of paper PMC11172423.
